The target in one experiment is PUM1 PUF domain R4-PHG (Homo sapiens, UniProt Q14671 828-1176, N971P;Q975G). As to the kind of experiment: yeast three-hybrid, YBZ-1, SC-Leu-His + 0.5 mM 3-AT, 4 days. The following applies: tags: N-Gal4 AD-HA kept; label: inside an RPR1-promoter hybrid RNA with tandem MS2 sites; ssRNA. The procedure, abridged: (§1)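 Repeat regions from input (SC-Leu) and selection (SC-Leu-His + 0.5 mM 3-AT) plates were PCR-amplified and Illumina-sequenced after four days of growth. The cells were strain YBZ-1 with a LexA–MS2 coat fusion and a HIS3 reporter, co-expressing Pumilio-1 PUF domain libraries and matching RNA elements from a centromeric plasmid. The interaction score is the log change in variant frequency from input to selection, taken in log2 with a pseudocount of 1 for absent variants.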
Chain of PUM1 PUF domain R8-KHN (Q14671 828-1176 N1122K/Y1123H/Q1126N): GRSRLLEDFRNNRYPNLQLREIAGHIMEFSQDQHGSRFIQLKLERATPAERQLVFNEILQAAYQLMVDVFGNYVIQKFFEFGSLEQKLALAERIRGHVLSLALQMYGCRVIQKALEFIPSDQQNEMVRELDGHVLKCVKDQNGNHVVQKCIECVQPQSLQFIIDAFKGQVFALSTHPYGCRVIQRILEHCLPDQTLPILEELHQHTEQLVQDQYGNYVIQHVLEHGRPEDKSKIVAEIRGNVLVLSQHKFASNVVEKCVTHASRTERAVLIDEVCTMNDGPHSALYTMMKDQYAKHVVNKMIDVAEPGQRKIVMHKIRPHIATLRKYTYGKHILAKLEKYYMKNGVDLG
Chain of PUM1 PUF domain R3-IWR (Q14671 828-1176 C935I/R936W/Q939R): as the sequence (Q14671 828-1176 N1122K/Y1123H/Q1126N) above, with C108I, R109W, Q112R, K295N, H296Y, N299Q counted along it
Chain of PUM1 PUF domain R4-PHG (Q14671 828-1176 N971P/Q975G): as the sequence (Q14671 828-1176 N1122K/Y1123H/Q1126N) above, with N144P, Q148G, K295N, H296Y, N299Q counted along it
Chain of PUM1 PUF domain R5-RRT (Q14671 828-1176 C1007R/Q1011T): as the sequence (Q14671 828-1176 N1122K/Y1123H/Q1126N) above, with C180R, Q184T, K295N, H296Y, N299Q counted along it
Consider “GGCUAGAACUAGUGGAUCCCCCGGCGCCCGGCGGCUCGAGCCCGGGUAAGUGUAUAUAGUCUGCAUGCCGCCGGGCGCCAUGCCUGCAGGUCGACUCUAGAAAACAUG”, for which the binding signal was 4.99 log2 enrichment (interaction score).
Same read-out and setting: then “GGCUAGAACUAGUGGAUCCCCCGGCGCCCGGCGGCUCGAGCCCGGGUAAGUGUACAUAGUCUGCAUGCCGCCGGGCGCCAUGCCUGCAGGUCGACUCUAGAAAACAUG”, with 4.15 log2 enrichment (interaction score).
On the same count and under the same terms, then “GGCUAGAACUAGUGGAUCCCCCGGCGCCCGGCGGCUCGAGCCCGGGUAAGUGUAAAUAGUCUGCAUGCCGCCGGGCGCCAUGCCUGCAGGUCGACUCUAGAAAACAUG”, with 4.7 log2 enrichment (interaction score).

The next experiment addresses PUM1 PUF domain R8-KHN (Homo sapiens, UniProt Q14671 828-1176, N1122K;Y1123H;Q1126N). The experiment is described as above. The following applies: tags: N-Gal4 AD-HA kept; label: inside an RPR1-promoter hybrid RNA with tandem MS2 sites; ssRNA. The procedure, abridged:
as §1
As to “GGCUAGAACUAGUGGAUCCCCCGGCGCCCGGCGGCUCGAGCCCGGGUAAGGGUAAAUAGUCUGCAUGCCGCCGGGCGCCAUGCCUGCAGGUCGACUCUAGAAAACAUG”, the binding signal was 2.46 log2 enrichment (interaction score).
Same read-out and setting: then “GGCUAGAACUAGUGGAUCCCCCGGCGCCCGGCGGCUCGAGCCCGGGUAAGCGUAAAUAGUCUGCAUGCCGCCGGGCGCCAUGCCUGCAGGUCGACUCUAGAAAACAUG”, with 5.43 log2 enrichment (interaction score); and “GGCUAGAACUAGUGGAUCCCCCGGCGCCCGGCGGCUCGAGCCCGGGUAAGUGUAAAUAGUCUGCAUGCCGCCGGGCGCCAUGCCUGCAGGUCGACUCUAGAAAACAUG”, with 2.21 log2 enrichment (interaction score).

The target of the next experiment is PUM1 PUF domain R5-RRT (Homo sapiens, UniProt Q14671 828-1176, C1007R;Q1011T). Described as above. The following applies: tags: N-Gal4 AD-HA kept; label: inside an RPR1-promoter hybrid RNA with tandem MS2 sites; ssRNA. The procedure, abridged:
as §1
As for “GGCUAGAACUAGUGGAUCCCCCGGCGCCCGGCGGCUCGAGCCCGGGUAAGUGUGAAUAGUCUGCAUGCCGCCGGGCGCCAUGCCUGCAGGUCGACUCUAGAAAACAUG”, the binding signal was 1.02 log2 enrichment (interaction score).
On the same count and under the same terms, then “GGCUAGAACUAGUGGAUCCCCCGGCGCCCGGCGGCUCGAGCCCGGGUAAGUGUCAAUAGUCUGCAUGCCGCCGGGCGCCAUGCCUGCAGGUCGACUCUAGAAAACAUG”, with 4.59 log2 enrichment (interaction score); and “GGCUAGAACUAGUGGAUCCCCCGGCGCCCGGCGGCUCGAGCCCGGGUAAGUGUAAAUAGUCUGCAUGCCGCCGGGCGCCAUGCCUGCAGGUCGACUCUAGAAAACAUG”, with 0.94 log2 enrichment (interaction score).

In a further experiment the target is PUM1 PUF domain R3-IWR (Homo sapiens, UniProt Q14671 828-1176, C935I;R936W;Q939R). The description is as above. The following applies: tags: N-Gal4 AD-HA kept; label: inside an RPR1-promoter hybrid RNA with tandem MS2 sites; ssRNA. The method, boiled down:
as §1
With “GGCUAGAACUAGUGGAUCCCCCGGCGCCCGGCGGCUCGAGCCCGGGUAAGUGUAAUUAGUCUGCAUGCCGCCGGGCGCCAUGCCUGCAGGUCGACUCUAGAAAACAUG”, the binding signal is 3.7 log2 enrichment (interaction score).
Turning to “GGCUAGAACUAGUGGAUCCCCCGGCGCCCGGCGGCUCGAGCCCGGGUAAGUGUAAAUAGUCUGCAUGCCGCCGGGCGCCAUGCCUGCAGGUCGACUCUAGAAAACAUG”, the binding signal is 3.61 log2 enrichment (interaction score).
Take “GGCUAGAACUAGUGGAUCCCCCGGCGCCCGGCGGCUCGAGCCCGGGUAAGUGUAAGUAGUCUGCAUGCCGCCGGGCGCCAUGCCUGCAGGUCGACUCUAGAAAACAUG”: the binding signal is 4.57 log2 enrichment (interaction score).

For the origin of these results see PMC8384837, “Expanding the binding specificity for RNA recognition by a PUF domain”.
